Legend:
Test in all cases: DAPPL (digital affinity profiling via proximity ligation, sequencing); 10 mM Tris-HCl pH 7.5, 50 mM NaCl, 1 mM DTT, 4% glycerol, room temperature, 30 min; GST-TFs on glutathione beads, 16-mer random dsDNA library, 0.1% formaldehyde crosslink after washing; high values mean tight binding
Settings in all cases: protein: recombinant; tags: N-terminal GST; dsDNA, one strand shown
ERG = target: T1, ERG (Homo sapiens, UniProt P11308 1-479)
T1 sequence: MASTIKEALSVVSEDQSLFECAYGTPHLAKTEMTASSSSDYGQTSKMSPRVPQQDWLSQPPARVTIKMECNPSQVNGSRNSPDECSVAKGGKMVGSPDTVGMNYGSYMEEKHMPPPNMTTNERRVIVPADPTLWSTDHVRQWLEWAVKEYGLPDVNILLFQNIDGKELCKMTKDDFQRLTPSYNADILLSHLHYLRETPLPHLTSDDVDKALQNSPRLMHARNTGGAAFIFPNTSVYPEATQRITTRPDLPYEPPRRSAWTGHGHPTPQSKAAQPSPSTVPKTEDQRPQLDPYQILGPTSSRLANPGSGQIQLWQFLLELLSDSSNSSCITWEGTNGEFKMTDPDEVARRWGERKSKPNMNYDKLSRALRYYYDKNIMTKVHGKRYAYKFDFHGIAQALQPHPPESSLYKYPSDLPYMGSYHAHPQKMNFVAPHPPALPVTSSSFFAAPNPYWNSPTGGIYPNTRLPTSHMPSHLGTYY
In short: (§1)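 GST fusions of human transcription factors were expressed in yeast and captured with glutathione beads. Once given DNA barcodes and pooled alongside a tag-only sample, they were incubated for 30 min at room temperature with 200 nmole of a random double-stranded 16-mer DNA library in Tris/NaCl/DTT/glycerol buffer, then washed, crosslinked (0.1% formaldehyde), proximity-ligated, PCR-amplified and sequenced on an Illumina NextSeq500. The binding signal of each hexamer is its read frequency for a factor divided by its frequency for the tag-only sample.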

ELF1 = ELF1 (Homo sapiens, UniProt P32519 1-619)
ELF1, sequence (P32519 whole entry): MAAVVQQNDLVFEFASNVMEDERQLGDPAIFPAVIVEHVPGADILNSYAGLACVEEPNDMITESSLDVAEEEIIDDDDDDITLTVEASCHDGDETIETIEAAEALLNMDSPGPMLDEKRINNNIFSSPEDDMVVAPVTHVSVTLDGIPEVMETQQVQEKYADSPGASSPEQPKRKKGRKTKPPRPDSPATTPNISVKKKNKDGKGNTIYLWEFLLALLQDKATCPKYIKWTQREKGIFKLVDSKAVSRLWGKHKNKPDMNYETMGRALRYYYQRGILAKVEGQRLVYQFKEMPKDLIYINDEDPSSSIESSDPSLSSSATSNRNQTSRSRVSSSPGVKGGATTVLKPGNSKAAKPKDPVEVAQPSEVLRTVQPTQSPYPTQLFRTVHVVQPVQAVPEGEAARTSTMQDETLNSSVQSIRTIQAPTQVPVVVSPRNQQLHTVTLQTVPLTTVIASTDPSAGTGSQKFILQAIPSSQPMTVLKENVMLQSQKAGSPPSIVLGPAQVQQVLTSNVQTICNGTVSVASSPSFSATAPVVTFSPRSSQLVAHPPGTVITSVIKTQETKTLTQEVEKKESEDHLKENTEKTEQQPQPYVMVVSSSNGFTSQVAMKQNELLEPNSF
In short: as §1

EHF = target: T2, EHF (Homo sapiens, UniProt Q9NZC4 1-300)
T2 sequence: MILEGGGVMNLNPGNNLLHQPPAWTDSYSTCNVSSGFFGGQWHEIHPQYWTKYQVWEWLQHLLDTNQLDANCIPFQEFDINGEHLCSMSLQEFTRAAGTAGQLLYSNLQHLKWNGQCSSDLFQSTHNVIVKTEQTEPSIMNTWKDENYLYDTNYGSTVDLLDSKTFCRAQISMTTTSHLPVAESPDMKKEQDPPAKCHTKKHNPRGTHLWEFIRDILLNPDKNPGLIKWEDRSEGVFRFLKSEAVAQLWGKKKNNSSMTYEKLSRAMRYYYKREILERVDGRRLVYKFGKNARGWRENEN
In short: as §1

ETV5 = ETV5 (Homo sapiens, UniProt P41161 1-510)
ETV5, sequence (P41161 whole entry): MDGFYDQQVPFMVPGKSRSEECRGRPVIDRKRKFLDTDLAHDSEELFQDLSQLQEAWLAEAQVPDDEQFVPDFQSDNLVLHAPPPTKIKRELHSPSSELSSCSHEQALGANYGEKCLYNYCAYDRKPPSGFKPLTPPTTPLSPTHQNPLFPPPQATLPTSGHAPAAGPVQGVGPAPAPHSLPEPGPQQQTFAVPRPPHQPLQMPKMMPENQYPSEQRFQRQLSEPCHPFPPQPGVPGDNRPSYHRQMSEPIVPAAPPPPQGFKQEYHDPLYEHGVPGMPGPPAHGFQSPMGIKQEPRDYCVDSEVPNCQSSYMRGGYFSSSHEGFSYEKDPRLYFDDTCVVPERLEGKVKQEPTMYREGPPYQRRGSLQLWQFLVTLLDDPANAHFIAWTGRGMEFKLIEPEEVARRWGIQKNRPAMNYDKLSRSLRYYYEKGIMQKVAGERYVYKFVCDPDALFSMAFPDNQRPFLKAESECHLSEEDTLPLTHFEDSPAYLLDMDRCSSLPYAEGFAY
In short: as §1

ELF3 = target: T3, ELF3 (Homo sapiens, UniProt P78545 1-371)
T3 sequence: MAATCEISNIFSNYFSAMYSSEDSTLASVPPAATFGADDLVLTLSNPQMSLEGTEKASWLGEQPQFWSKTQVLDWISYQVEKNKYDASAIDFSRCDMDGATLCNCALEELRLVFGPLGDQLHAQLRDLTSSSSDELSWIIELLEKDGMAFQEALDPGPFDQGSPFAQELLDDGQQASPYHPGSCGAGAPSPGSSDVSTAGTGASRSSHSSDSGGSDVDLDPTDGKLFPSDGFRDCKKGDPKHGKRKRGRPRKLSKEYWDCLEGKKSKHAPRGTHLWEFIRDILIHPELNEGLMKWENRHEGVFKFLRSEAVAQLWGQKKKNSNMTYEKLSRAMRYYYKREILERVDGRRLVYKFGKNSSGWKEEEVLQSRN
In short: as §1

ETV1 = ETV1 (Homo sapiens, UniProt P50549 1-477)
ETV1, sequence (P50549 whole entry): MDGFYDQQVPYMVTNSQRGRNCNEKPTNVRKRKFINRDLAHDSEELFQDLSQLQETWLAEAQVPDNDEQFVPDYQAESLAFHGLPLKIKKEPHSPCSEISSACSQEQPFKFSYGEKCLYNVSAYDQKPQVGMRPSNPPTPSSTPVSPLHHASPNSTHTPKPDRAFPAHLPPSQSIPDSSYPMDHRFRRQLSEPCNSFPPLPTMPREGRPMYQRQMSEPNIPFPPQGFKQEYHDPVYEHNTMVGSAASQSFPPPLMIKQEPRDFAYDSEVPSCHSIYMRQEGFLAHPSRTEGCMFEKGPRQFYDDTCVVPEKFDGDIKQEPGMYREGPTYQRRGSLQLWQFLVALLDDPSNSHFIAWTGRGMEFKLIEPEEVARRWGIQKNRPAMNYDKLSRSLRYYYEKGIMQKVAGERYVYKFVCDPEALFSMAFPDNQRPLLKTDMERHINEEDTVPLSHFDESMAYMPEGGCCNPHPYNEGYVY
In short: as §1

ETV7 = target: T4, ETV7 (Homo sapiens, UniProt Q9Y603 1-341)
T4 sequence: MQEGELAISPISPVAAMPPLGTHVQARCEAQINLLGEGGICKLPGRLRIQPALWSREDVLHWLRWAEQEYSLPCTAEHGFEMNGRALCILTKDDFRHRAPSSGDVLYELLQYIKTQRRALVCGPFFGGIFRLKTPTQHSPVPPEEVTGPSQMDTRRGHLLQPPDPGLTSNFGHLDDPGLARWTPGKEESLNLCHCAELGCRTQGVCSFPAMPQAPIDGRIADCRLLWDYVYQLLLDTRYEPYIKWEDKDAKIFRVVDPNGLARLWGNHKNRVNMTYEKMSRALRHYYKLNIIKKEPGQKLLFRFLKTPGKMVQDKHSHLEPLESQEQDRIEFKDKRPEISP
In short: as §1

ETV3 = target: T5, ETV3 (Homo sapiens, UniProt P41162-2 1-143)
T5 sequence: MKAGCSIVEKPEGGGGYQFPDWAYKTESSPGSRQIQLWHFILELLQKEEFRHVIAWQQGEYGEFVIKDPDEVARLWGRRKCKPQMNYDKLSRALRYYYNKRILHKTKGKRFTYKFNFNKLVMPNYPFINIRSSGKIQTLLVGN
In short: as §1

ETV6 = ETV6 (Homo sapiens, UniProt P41212 1-452)
ETV6, sequence (P41212 whole entry): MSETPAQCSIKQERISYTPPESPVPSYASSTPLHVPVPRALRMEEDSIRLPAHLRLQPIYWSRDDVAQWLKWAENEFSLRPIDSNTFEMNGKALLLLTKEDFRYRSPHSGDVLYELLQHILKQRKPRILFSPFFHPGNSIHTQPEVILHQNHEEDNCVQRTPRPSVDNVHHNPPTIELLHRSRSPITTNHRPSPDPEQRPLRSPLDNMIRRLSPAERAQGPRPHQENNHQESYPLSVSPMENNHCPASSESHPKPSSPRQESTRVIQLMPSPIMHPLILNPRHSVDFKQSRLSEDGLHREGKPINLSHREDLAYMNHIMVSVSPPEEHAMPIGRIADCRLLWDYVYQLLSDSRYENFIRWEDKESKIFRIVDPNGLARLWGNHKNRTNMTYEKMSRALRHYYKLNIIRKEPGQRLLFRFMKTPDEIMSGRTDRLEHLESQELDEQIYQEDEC
In short: as §1

ELK3 = target: T6, ELK3 (Homo sapiens, UniProt P41970 1-407)
T6 sequence: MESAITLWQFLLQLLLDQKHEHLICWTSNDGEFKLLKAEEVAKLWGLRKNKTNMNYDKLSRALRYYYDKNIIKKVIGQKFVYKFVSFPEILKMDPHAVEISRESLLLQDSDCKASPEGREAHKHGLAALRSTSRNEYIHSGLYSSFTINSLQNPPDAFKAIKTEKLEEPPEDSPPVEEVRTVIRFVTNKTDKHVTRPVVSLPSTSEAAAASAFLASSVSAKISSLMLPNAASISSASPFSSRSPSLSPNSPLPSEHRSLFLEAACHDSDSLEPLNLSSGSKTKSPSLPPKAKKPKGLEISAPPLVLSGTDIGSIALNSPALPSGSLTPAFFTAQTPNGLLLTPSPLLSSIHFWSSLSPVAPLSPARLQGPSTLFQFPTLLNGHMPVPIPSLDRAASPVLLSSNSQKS
In short: as §1

SPIC = target: T7, SPIC (Homo sapiens, UniProt Q8N5J4 1-248)
T7 sequence: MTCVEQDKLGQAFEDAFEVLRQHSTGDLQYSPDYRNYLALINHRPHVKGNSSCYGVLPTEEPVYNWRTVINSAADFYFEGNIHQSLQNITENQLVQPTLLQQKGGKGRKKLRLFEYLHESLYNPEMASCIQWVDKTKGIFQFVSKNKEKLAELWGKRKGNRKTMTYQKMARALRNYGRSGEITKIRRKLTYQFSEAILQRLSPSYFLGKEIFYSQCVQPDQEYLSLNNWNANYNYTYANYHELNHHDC
In short: as §1

ERF = target: T8, ERF (Homo sapiens, UniProt P50548 1-548)
T8 sequence: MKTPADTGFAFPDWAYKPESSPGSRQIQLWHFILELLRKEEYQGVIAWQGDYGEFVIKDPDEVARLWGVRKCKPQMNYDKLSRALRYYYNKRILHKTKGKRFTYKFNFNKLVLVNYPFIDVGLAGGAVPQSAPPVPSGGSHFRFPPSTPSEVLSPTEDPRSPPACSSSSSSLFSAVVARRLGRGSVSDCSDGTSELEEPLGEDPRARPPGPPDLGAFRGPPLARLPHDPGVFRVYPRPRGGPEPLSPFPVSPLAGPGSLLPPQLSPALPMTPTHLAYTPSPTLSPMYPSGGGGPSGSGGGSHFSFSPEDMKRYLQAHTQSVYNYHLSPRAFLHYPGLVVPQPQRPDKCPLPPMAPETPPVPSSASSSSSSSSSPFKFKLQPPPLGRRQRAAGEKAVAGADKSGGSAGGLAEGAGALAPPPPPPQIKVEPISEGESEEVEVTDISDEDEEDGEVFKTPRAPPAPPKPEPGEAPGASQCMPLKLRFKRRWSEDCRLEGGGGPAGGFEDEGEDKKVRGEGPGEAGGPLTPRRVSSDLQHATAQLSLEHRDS
In short: as §1

Sequence	binding signal (ERG)	binding signal (ELF1)	binding signal (EHF)	binding signal (ETV5)	binding signal (ELF3)	binding signal (ETV1)	binding signal (ETV7)	binding signal (ETV3)	binding signal (ETV6)	binding signal (ELK3)	binding signal (SPIC)	binding signal (ERF)
GAAACC	1.05 fold enrichment (6-mer frequency, TF over GST control)	1.04 fold enrichment (6-mer frequency, TF over GST control)	1.04 fold enrichment (6-mer frequency, TF over GST control)	1.05 fold enrichment (6-mer frequency, TF over GST control)	1.03 fold enrichment (6-mer frequency, TF over GST control)	1.02 fold enrichment (6-mer frequency, TF over GST control)	1.04 fold enrichment (6-mer frequency, TF over GST control)	1.02 fold enrichment (6-mer frequency, TF over GST control)	1.08 fold enrichment (6-mer frequency, TF over GST control)			
AGTTAC	1 fold enrichment (6-mer frequency, TF over GST control)		1.02 fold enrichment (6-mer frequency, TF over GST control)	1.05 fold enrichment (6-mer frequency, TF over GST control)						1.03 fold enrichment (6-mer frequency, TF over GST control)	1.1 fold enrichment (6-mer frequency, TF over GST control)	1.01 fold enrichment (6-mer frequency, TF over GST control)
